Rows were chosen to be rich in hits. Some 21% of all compounds tested hit in one or more screens of this group.
Sm TGR inh = inhibitors of Schistosoma mansoni thioredoxin glutathione reductase | Q962Y6 | purified TGR, DTNB reduction, TNB absorbance 405 nm | Potency, µM (titrated, usually from 114 µM), for inactives: top-dose activity change, negative = inhibition, usual class: inhibitors | 360,000 compounds, 3% hits | AID 485364; further: potency means the concentration at half of the fitted maximal effect; on the % scale 0 is the no-effect control and ±100 the full control effect; nearly all actives have a fitted effect of over 60% in size
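TGR 20 nM + NADPH 100 uM (dispensed conc.), cpd preinc 15 min RT; start with NADPH (500 uM addition) then DTNB (15 mM addition). Kinetic TNB absorbance, 405 nm filter. Four-parameter Hill fit across titration.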
Pf growth 48h = P. falciparum growth inhibition at 48 hours (one generation). Potency, µM (series often up to 28.7 µM), for inactives: at the top dose activity change, negative = inhibition, most hits filed as inhibitors. 310,000 compounds, 5.9% hits. P. falciparum luciferase growth in erythrocytes, 48 h; further: potency means the concentration at half of the fitted maximal effect; on the % scale 0 is the no-effect control and ±100 the full control effect
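Erythrocytes infected with P. falciparum carrying an integrated firefly luciferase reporter (2% hematocrit, 0.1% parasitemia final) were exposed to compounds in RPMI 1640 with 0.5% Albumax at 37 C, 5% CO2. Growth inhibition was scored as reduced luminescence.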
Shiga inhibitor = inhibitors of Shiga toxin in Vero cells. Vero cells, Shiga toxin protein synthesis inhibition reporter. AID 2315. 290,000 compounds, 9.2% hits. inhibition, % at 38.7 µM; in the data active means inhibition mostly above about 28%, no sharp cut-off; inactive means mostly below about 43%; further: 0% is about no effect
Pf growth 96h = P. falciparum growth inhibition at 96 hours | 320,000 compounds, 6.9% hits | Potency, µM (highest dose often 28.7 µM), inactives show at the top dose activity change, negative = inhibition, actives largely listed as inhibitors | P. falciparum luciferase reporter growth, 96 h; further: potency means the concentration at half of the fitted maximal effect; on the % scale 0 is the no-effect control and ±100 the full control effect
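Parasite growth measured via integrated firefly luciferase reporter in P. falciparum. Infected erythrocytes at 2% hematocrit, 0.05% parasitemia final were treated 96 hours at 37 C under 5% CO2, and luminescence was read.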
NS1 function inh = inhibitors of influenza NS1 protein function. AID 2326. 270,000 compounds, 0.4% hits. Potency, µM (highest dose often 46.1 µM), for the others: at the highest dose activity, positive = more growth; calls by dose curve; further: potency means the concentration at half of the fitted maximal effect; actives are rising curves; nearly all actives have a fitted effect of over 50% in size
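Recovery from NS1-induced slow growth read by OD600 in budding yeast switched to galactose assay medium (pH 6.0, -URA) at 1:100 dilution. Compound 23 nl per well; the matching strain lacking NS1 serves as control.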
Cycloheximide cs = counter-screen for Shiga toxin inhibitors: cycloheximide protein synthesis inhibition | cell reporter, cycloheximide protein synthesis inhibition counterscreen | max response, % | 300,000 compounds, 12% hits; in the data active means max response mostly above about 13%, no sharp cut-off; inactive means mostly below about 14%; further: read at 38.3 µM for the half of the compounds with a filed dose; 0% is about no effect
* = called active by the depositor; ? = inconclusive; . = not tested or not shown; + = active, no number; [ ] = another dose, or the depositor's remark. Unless noted, the call rests on the fitted dose curve; in most records, active means well fitted curve in the direction sought with a large enough effect; inconclusive means small, poorly fitted or top-dose-only effect, or another doubt; inactive means no such curve, though single readings can be large; an effect the other way counts as inactive or inconclusive.

SMILES | Sm TGR inh | Pf growth 48h | Shiga inhibitor | Pf growth 96h | NS1 function inh | Cycloheximide cs
CCN=C(N/N=C/c1ccc([N+](=O)[O-])cc1)SC | 45µM* | 55% | -1 | 198% | -3% | 1
CCC(C)NC(=O)Nc1ccc(C)cc1C (stereo unspecified) | . | 0% | -2 | 4% | 3% | 6
O=C(O)/C=C/C(=O)Nc1nccs1 | -15% | ? | 2 | ? | 3% | 5
O=C(Nc1cc(C(F)(F)F)cc(C(F)(F)F)c1)c1cc(Cl)ccc1O | . | . | -3 | . | . | -6
O=C(CCCOc1ccc(Cl)cc1)NC1CCCCC1 | -22% | ? | . | -11% | -2% | -2
COc1ccc(N2CCN(Cc3cc(=O)oc4cc(-c5ccccc5)c(O)cc34)CC2)cc1 | -20% | 1.9µM* | 16 | 2.9µM* | 10% | -4
CN=c1scc(C)n1/N=C/c1cc(Br)c(O)c(OC)c1 | -16% | -23% | 56* | -10% | 3% | 21*
O=C(NCCC1CCCCN1S(=O)(=O)c1ccccc1)C(=O)NC1CC1 (stereo unspecified) | 2% | 7% | . | 19% | . | .
CNC(=S)N1CCN(c2c(F)cc3c(=O)c(C(=O)O)cn(C4CC4)c3c2OC)CC1C (stereo unspecified) | -29% | . | -12 | 13µM* | 3% | -9
COc1cc(OC)cc(C(=O)NNc2nc3cc4c(cc3s2)OCO4)c1 | -4% | 14% | -6 | -1% | -11% | -1
CC(C)Cn1c(CNC(=O)c2ccccc2)nc2ccccc21 | 7% | 16% | -5 | 53% | -47% | 3
N#Cc1nc(COc2ccccc2Cl)oc1NCc1cccnc1 | 7.1µM* | -7% | 38* | -13% | ? | 14
Nc1ccc(C(=O)OCc2csc(-c3ccccc3)n2)cc1[N+](=O)[O-] | -8% | 22% | -7 | 27% | 9% | 7
CC1=C(c2cccc(Cl)c2)S(=O)(=O)NC1=NCc1ccccc1C | 21% | . | . | . | . | .
O=S(=O)(CC(CN1CCCCC1)N1CCCCC1)c1ccc2ccccc2c1 (stereo unspecified) | -16% | 0% | -3 | 20% | . | 1
CC(C)CN1CCC(=O)N(CCSc2ccccc2)CC1 | -12% | 231% | 37* | 325% | 10% | 39*
Cc1ccc(S(=O)(=O)N/N=C/c2cccc3c2OCCO3)cc1 | -9% | 1% | -7 | 2.1µM* | -10% | 6
c1ccc(Oc2ccc(-c3ccnc4ncnn34)cc2)cc1 | . | 17% | 38 | -3% | -31% | 8
CC(=O)NCCC(=O)N(Cc1ccccc1)c1nc2c(C)cccc2s1 | 3% | 7.4µM* | -21 | ? | -62% | -4
COc1ccc(CNC(=S)N2CCN(S(=O)(=O)c3cccc(F)c3)CC2)cc1 | -13% | ? | 2 | 3.3µM* | -4% | -3
Cc1cc(C)n(CC(=O)NNC(=O)CCNC(=O)c2ccccc2Cl)n1 | -6% | 13% | . | -7% | . | .
Cc1ccc(CNC(=O)C2CC3Cn4c(nc5cc(Cl)c(Cl)cc54)C3N2C)o1 (stereo unspecified) | 45µM* | -13% | -6 | 0% | -3% | -3
CC(=O)COC(=O)c1cccc(N2C(=O)C3C4C=CC(C4)C3C2=O)c1 (stereo unspecified) | -2% | -7% | -16 | 13µM* | -18% | -6
O=C(Nc1ccc(Cl)cc1)Nc1ccccc1CC[N+](=O)[O-] | -5% | 12µM* | 41* | ? | . | 24
COc1ccc2nc3sc(C(=O)N4CCN(c5ccccc5)CC4)cc3cc2c1 | 9% | . | . | . | . | .
SMILES | Sm TGR inh | Pf growth 48h | Shiga inhibitor | Pf growth 96h | NS1 function inh | Cycloheximide cs
CNc1oc(-c2ccc(C)cc2)nc1P(=O)(c1ccccc1)c1ccccc1 | -10% | 0.12µM* | -9 | 15µM* | 3% | 7
CCN(C(=O)COC(=O)c1cc(-c2cccs2)nc2ccccc12)C1CCS(=O)(=O)C1 (stereo unspecified) | -10% | -19% | -3 | 8% | . | -2
Cc1ccccc1C(=O)NNC(=O)c1ccc(F)cc1 | 12% | 63% | 62 | 149% | 9% | 20*
Cc1ccc(NC(=O)c2cccc(N3C(=O)C4C5CCC(C5)C4C3=O)c2)c(C)c1 (stereo unspecified) | 1% | 10µM* | -3 | 17% | -8% | 6
Oc1c(Cl)cc(CN2CCOCC2)c2cccnc12 | 1.3µM* | 4.7µM* | . | 5.9µM* | . | .
CCc1cccc(C)c1NS(=O)(=O)Cc1ccccc1 | 11% | ? | -9 | ? | 10% | -2
CC1=CC(C)(C)N(C(=O)c2ccc(F)cc2)c2cc3c(cc21)OCO3 | 0% | 12µM* | -11 | -18% | -68% | -2
CCCCC1(CC(=O)OC)C(=O)N(c2ccccc2)N(c2ccccc2)C1=O | -8% | ? | -4 | 42% | -14% | -6
O=C(Nc1nnc(-c2ccccc2)o1)c1nc2ccccc2s1 | 3% | 32% | 2 | 5% | 2% | -4
O=C(c1cccc(-c2nnc(-c3ccccc3)o2)c1)N1CCCCCC1 | 17% | -9% | 102* | . | -61% | 37*
CCN(CC)CCn1nc2c3c(cccc3c1=O)-c1ccccc1-2 | . | 4.1µM* | -20 | 19% | -4% | -2
CCOc1ccc(CCNC(=O)Cn2nc(C)n3c(cc4occc43)c2=O)cc1OCC | -3% | . | . | . | . | .
Cc1ccccc1C(=O)Nc1ccnn1C1CCN(Cc2ccc(CO)o2)CC1 | -28% | -12% | -13 | 4% | -8% | 10
Cc1c(C)n2c(SCC(=O)Nc3cccc4ccccc34)nnc2[nH]c1=O | 4% | 12µM* | . | ? | . | .
CCCC(=O)Nc1ccc(NC(=O)c2ccccn2)cn1 | 6% | 96% | 48 | . | -11% | 23*
c1ccc2c(CNc3ccc(CNc4ncn[nH]4)cc3)cccc2c1 | -8% | 14% | + | ? | 11% | 23*
CCOc1ccc(N2CC(NC(=O)/C=C\c3ccc4c(c3)OCO4)CC2=O)cc1 (stereo unspecified) | 2% | . | . | . | . | .
O=C1CCCC/C1=N\Nc1ccc(OCc2ccccc2)cc1 | -3% | 0% | 56* | 23% | -32% | 21*
Cn1cnc2c(=O)oc3ccc(S(=O)(=O)N4CCN(c5ccccc5F)CC4)cc3c21 | 2% | . | . | . | . | .
Cc1ccnc2nc(C(=O)Nc3ccc(S(=O)(=O)N4CCCC4)cc3)nn12 | 3% | -19% | -7 | ? | 9% | 1
